Our source for the Potency and outcome values is PubChem BioAssay (Tox21).

The target of experiment [1] is Androgen receptor (Homo sapiens) (UniProt P10275). The experiment in a line: qHTS assay to identify small molecule antagonists of the androgen receptor (AR) signaling pathway using the MDA cell line in the presence of 0.5 nM R1881 (AID 1259243). Further: nearly all actives have a fitted effect of over 50% in size. Further: potency means the concentration at half of the fitted maximal effect. Put shortly: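 Luminescent reporter readout (ONE-Glo, 30 min, room temperature) after 16 hr co-treatment of MDA-kb2 cells with test compounds and 0.5 nM R1881 final, at 37C without CO2. The MMTV-driven luciferase responds to both AR and GR.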
Androgen receptor (Homo sapiens), sequence (P10275 whole entry, looked up): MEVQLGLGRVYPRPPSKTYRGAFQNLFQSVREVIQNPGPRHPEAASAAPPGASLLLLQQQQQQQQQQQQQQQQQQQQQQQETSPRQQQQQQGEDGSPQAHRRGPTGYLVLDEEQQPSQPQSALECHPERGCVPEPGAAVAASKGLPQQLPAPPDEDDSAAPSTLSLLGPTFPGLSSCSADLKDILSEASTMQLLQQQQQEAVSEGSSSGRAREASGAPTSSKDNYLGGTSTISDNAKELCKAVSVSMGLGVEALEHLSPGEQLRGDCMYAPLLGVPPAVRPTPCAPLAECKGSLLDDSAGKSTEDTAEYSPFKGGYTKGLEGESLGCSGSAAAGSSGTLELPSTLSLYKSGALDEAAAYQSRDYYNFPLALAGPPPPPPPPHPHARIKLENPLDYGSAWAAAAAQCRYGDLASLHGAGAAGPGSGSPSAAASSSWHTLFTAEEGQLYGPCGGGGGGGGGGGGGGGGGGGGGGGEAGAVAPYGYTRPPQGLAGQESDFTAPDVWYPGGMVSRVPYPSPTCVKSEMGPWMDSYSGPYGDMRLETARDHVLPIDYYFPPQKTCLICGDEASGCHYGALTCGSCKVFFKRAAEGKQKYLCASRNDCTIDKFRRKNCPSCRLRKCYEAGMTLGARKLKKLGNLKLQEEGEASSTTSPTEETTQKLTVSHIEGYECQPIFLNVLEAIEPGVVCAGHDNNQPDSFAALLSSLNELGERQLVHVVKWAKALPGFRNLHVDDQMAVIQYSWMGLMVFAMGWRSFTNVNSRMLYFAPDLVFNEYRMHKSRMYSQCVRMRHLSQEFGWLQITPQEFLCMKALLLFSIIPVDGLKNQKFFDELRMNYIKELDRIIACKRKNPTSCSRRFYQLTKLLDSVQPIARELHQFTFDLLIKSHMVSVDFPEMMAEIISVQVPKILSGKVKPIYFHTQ
Background: Quantitative high-throughput screening tests each substance at several concentrations.

Experiment [2] deals with Estrogen receptor (Homo sapiens) (UniProt P03372). Nature of the experiment: qHTS assay to identify small molecule antagonists of the estrogen receptor alpha (ER-alpha) signaling pathway using the BG1 cell line in the presence of 0.1 nM 17-beta-estradiol (AID 1259244). Further: nearly all actives have a fitted effect of over 50% in size. Further: potency means the concentration at half of the fitted maximal effect. The procedure, abridged:
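Luciferase luminescence (ONE-Glo, 30 min at room temperature) was read after 22 hr at 37C exposure to compounds plus 17beta-estradiol at 0.1 nM final. Cells were VM7Luc4E2 with endogenous ER-alpha and an ERE-driven luciferase, pre-cultured 5 days in hormone-depleted medium.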

Experiment [3] in a line: qHTS assay to identify small molecule HDAC inhibitors - cell viability counter screen (AID 1259365). Further: series mostly up to about 92 µM; nearly all actives have a fitted effect of over 50% in size. The procedure, abridged:
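CellTiter-Glo luminescence (30 min, room temperature) reported viability after a 2 h compound exposure at 37 C. Cells: wild-type HCT-116, 1,500 per well, seeded the night before.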

Experiment [4] is described as follows: qHTS assay to identify small molecule agonists of the sonic hedgehog signaling (Shh) pathway - cell viability counter screen (AID 1259366). Further: nearly all actives have a fitted effect of over 50% in size. Put shortly:
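Cytotoxicity counter screen: CellTiter-Fluor reagent added after 23 h compound exposure, then 1 h at 37C and fluorescence read. Cells were 3T3 Gli1-Luc, seeded 2,000 per well and dosed 4 h post-plating.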

A short description of experiment [5]: qHTS assay to identify small molecule antagonists of the sonic hedgehog signaling (Shh) pathway - cell viability counter screen (AID 1259367). Further: nearly all actives have a fitted effect of over 55% in size. The procedure, abridged: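 Tox21 library chemicals were tested on a Gli1-Luc NIH/3T3 clone (2,000 cells/well) stimulated by conditioned medium; viability was quantified as fluorescence from CellTiter-Fluor reagent added at 23 hr.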

Experiment [6] is described as follows: qHTS assay to identify small molecule agonists of the sonic hedgehog signaling (Shh) pathway (AID 1259368; calls by dose curve;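 further: NIH/3T3-derived 3T3Gli1-Luc cells carrying a stable Gli1-driven firefly luciferase reporter; series mostly up to about 92 µM; nearly all actives have a fitted effect of over 15% in size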). The procedure, abridged: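 Luminescence was read after 30 min at room temperature with luciferase reagent. Before that, 3T3Gli1-Luc cells (NIH/3T3 clone, stable Gli1-Luc reporter; 2,000/well) were exposed to compounds for 24 hr at 37C, 5% CO2, compounds being added 4 hr post-plating.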

Experiment [7] is described as follows: qHTS assay to identify small molecule antagonists of the sonic hedgehog signaling (Shh) pathway (AID 1259369; calls by dose curve; further: nearly all actives have a fitted effect of over 45% in size; further: potency means the concentration at half of the fitted maximal effect). Put shortly:
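Antagonist mode: compound added to 3T3 Gli1-Luc cells followed by conditioned-medium stimulation, 24 h at 37 C, 5% CO2. Inhibition taken as loss of Gli1-driven luciferase luminescence.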

Experiment [8] can be described thus: qHTS assay to identify small molecule agonists of the androgen receptor (AR) signaling pathway in the presence of an antagonist - cell viability counter screen (AID 1259379).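 Further: MDA-kb2 human breast cancer cells carrying an MMTV luciferase reporter; series mostly up to about 92 µM; nearly all actives have a fitted effect of over 25% in size.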 The procedure, abridged: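 Cytotoxicity counter-screen run in the same wells as the nilutamide-challenged (3.0 µM final) AR agonist assay in MDA-kb2 cells. Compounds tested at 15 concentrations for 16 h, 37 °C without CO2; CellTiter-Fluor fluorescence read.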

Experiment [9] is described as follows: qHTS assay to identify small molecule agonists of the estrogen receptor beta (ER-beta) signaling pathway - cell viability counter screen (AID 1259380). Further: nearly all actives have a fitted effect of over 30% in size. Further: potency means the concentration at half of the fitted maximal effect. The procedure, abridged: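 Cell viability counter screen: CellTiter-Glo luminescence (30 min, room temperature) measured in the same wells as the beta-lactamase readout, after 16 hr compound exposure at 37C of ER-beta-bla HEK293T cells in 2% charcoal-stripped FBS medium.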

For experiment [10], the target named is Androgen receptor (Homo sapiens) (UniProt P10275). The experiment in a line: qHTS assay to identify small molecule agonists of the androgen receptor (AR) signaling pathway in the presence of an antagonist (AID 1259381; calls by dose curve; further: nearly all actives have a fitted effect of over 15% in size). Put shortly: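 Agonist-mode confirmation run against 3.0 uM final nilutamide: compounds titrated at 15 concentrations onto MDA-kb2 MMTV-luciferase reporter cells. Luminescence measured with ONE-Glo following 16 hr incubation, 37C, 0% CO2.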

Experiment [11] can be described thus: qHTS assay to identify small molecule antagonists of the estrogen receptor beta (ER-beta) signaling pathway - cell viability counter screen (AID 1259382). Further: nearly all actives have a fitted effect of over 55% in size. Further: potency means the concentration at half of the fitted maximal effect. Put shortly: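 Cytotoxicity was measured in the same wells by CellTiter-Glo luminescence after 30 min at room temperature. Cells were ER-beta-bla HEK293T in charcoal-stripped serum, given compound together with 1 nM E2 and incubated 16 h at 37C.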

Experiment [12] deals with Estrogen receptor (Homo sapiens) (UniProt P03372). The experiment in a line: qHTS assay to identify small molecule agonists of the estrogen receptor alpha (ER-alpha) signaling pathway in the presence of an antagonist (AID 1259383; calls by dose curve; further: top concentration of the series differs between compounds; nearly all actives have a fitted effect of over 15% in size). The procedure, abridged: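 Agonist-mode confirmation run in the presence of 10.0nM (final) ICI-182,780 antagonist. The reporter was ERE-driven luciferase in VM7Luc4E2 cells, grown in charcoal-stripped serum. Cells were exposed to 15-concentration compound series for 22hr, then ONE-Glo luminescence was read.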
Estrogen receptor (Homo sapiens), sequence (P03372 whole entry, looked up): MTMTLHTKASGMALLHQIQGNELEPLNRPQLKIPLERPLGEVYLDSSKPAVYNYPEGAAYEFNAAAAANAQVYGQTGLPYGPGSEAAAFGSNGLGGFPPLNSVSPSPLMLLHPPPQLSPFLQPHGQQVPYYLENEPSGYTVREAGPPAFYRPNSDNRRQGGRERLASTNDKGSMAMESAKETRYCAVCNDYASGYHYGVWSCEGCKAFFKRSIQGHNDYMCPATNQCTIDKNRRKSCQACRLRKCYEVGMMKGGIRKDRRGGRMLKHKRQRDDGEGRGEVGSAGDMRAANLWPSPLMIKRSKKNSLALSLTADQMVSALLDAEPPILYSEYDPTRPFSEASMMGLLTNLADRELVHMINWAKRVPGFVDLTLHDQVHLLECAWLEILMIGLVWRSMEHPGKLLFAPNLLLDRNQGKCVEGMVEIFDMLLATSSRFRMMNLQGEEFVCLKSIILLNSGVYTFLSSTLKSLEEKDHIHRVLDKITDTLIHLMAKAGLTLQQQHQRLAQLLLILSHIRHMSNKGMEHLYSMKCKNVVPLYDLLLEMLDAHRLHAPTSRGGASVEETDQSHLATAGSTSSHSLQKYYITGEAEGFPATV

The nature of experiment [13]: qHTS assay to identify small molecule agonists or antagonists of the thyroid stimulating hormone receptor (TSHR) signaling pathway - wild type cell line counter screen (AID 1259384; calls by dose curve). Put shortly:
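Wild-type Hek293 cells, 800/well, 18 h at 37C, then compound with Ro20-1724 for 30 min RT. cAMP by HTRF (cAMP-d2/anti-cAMP cryptate), 1 h RT, fluorescence read. 15 concentrations, triplicates.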

Experiment [14] deals with Thyrotropin receptor (Homo sapiens) (UniProt P16473). The experiment in a line: qHTS assay to identify small molecule antagonists of the thyroid stimulating hormone receptor (TSHR) signaling pathway (AID 1259385; calls by dose curve; further: nearly all actives have a fitted effect of over 20% in size). Put shortly: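 TSHR-HEK293 cells (800/well) plated 18 h, then compounds with Ro20-1724 and TSH at 1.5 ng/mL final, 30 min at room temperature. cAMP quantified by HTRF (cAMP-d2/anti-cAMP-cryptate, 1 h); 15 concentrations in triplicate.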
Thyrotropin receptor (Homo sapiens), sequence (P16473 whole entry, looked up): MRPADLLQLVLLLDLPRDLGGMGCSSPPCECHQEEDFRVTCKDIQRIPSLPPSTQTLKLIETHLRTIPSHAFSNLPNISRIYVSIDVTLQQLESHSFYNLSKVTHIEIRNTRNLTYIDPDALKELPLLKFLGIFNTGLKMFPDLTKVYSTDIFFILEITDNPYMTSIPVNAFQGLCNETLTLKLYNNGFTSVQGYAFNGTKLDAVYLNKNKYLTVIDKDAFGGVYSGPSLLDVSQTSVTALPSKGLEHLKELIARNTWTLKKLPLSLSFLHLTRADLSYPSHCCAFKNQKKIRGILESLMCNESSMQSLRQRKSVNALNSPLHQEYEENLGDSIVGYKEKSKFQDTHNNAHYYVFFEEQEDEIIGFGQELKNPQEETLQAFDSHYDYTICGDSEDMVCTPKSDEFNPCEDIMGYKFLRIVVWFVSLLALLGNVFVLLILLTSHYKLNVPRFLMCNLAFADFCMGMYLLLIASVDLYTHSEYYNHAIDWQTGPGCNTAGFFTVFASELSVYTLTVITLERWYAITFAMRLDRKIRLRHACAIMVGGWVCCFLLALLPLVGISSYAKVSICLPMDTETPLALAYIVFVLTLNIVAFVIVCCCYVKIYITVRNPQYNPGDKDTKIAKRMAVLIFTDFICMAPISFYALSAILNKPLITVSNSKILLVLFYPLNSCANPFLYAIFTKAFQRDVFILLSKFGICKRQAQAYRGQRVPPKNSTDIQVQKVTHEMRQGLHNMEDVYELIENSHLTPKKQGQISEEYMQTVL

The target of experiment [15] is Progesterone receptor (Homo sapiens) (UniProt P06401). The experiment in a line: qHTS assay to identify small molecule agonists of the progesterone receptor (PR) signaling pathway (AID 1346784; calls by dose curve; further: nearly all actives have a fitted effect of over 30% in size). The procedure, abridged:
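Agonist qHTS: compounds pinned onto 3,000 PR-UAS-bla HEK 293T cells per well in charcoal-stripped serum medium, 16hr at 37C, then beta-lactamase activity measured by LiveBLAzer FRET fluorescence after 2 hours at room temperature.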

Experiment [16] has as its target Estrogen receptor beta (Homo sapiens) (UniProt Q92731). The experiment in a line: qHTS assay to identify small molecule agonists of the estrogen receptor beta (ER-beta) signaling pathway (AID 1259377; active means well fitted activation curve with a large enough effect in the signal ratio in the repeat runs, not every such curve was filed as active; the % refers to the signal ratio). Put shortly: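 Ratiometric beta-lactamase FRET read-out came after 2 h substrate loading at room temperature. It followed 16 h compound treatment at 37C of GripTite HEK293T cells carrying a UAS-bla reporter, plated in 2% charcoal-stripped FBS medium.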

Experiment [17] in a line: qHTS assay to identify small molecule agonists of the estrogen receptor alpha (ER-alpha) signaling pathway in the presence of an antagonist - cell viability counter screen (AID 1259386). Further: series mostly up to about 92 µM; nearly all actives have a fitted effect of over 30% in size. Put shortly:
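Compounds tested at 15 concentrations for 22 h at 37C alongside 10.0nM (final) ICI-182,780 antagonist, in VM7Luc4E2 cells grown in phenol red-free, charcoal-stripped medium. Viability read by CellTiter-Fluor fluorescence after 1 h reagent incubation.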

Experiment [18] deals with Estrogen receptor beta (Homo sapiens) (UniProt Q92731). The experiment in a line: qHTS assay to identify small molecule antagonists of the estrogen receptor beta (ER-beta) signaling pathway (AID 1259378; active means well fitted inhibition curve with a large enough effect in the signal ratio in the repeat runs, not every such curve was filed as active; the % refers to the signal ratio). Put shortly: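 ER-beta-UAS-bla HEK293T cells in 2% charcoal-stripped FBS medium treated with compound plus 1nM final 17-beta-estradiol for 16 hr at 37C. Beta-lactamase reporter read by FRET substrate fluorescence after 2 hours at room temperature.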
Estrogen receptor beta (Homo sapiens), sequence (Q92731 whole entry, looked up): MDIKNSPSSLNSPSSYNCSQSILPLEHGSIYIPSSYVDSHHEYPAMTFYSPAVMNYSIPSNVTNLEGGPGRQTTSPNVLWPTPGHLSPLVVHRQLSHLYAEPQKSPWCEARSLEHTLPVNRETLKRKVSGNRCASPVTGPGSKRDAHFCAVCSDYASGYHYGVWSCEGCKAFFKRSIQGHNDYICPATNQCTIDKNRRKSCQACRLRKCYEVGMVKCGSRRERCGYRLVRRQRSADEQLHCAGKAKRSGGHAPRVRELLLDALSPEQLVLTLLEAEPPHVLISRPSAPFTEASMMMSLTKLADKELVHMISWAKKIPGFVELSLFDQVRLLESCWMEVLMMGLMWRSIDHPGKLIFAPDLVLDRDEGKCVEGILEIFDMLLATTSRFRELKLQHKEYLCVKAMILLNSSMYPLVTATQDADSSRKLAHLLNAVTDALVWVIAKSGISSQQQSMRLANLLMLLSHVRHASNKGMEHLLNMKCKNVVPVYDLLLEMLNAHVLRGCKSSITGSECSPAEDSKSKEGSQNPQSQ

The nature of experiment [19]: qHTS assay to identify small molecule phospholipidosis (PLD) inducers (AID 1259344; active means well fitted curve in the direction sought with a large enough effect; an effect the other way counts as inactive or inconclusive). Put shortly: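 Image-based: LipidTOX Red pit count/intensity per well and per cell; HepG2, 24 h compound at 37 C, PFA fixation, Hoechst counterstain.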
A short description of experiment [20]: qHTS assay to identify small molecule HDAC inhibitors (AID 1259364). Further: top concentration of the series differs between compounds; nearly all actives have a fitted effect of over 45% in size. The procedure, abridged:
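Luminescence read after 30 min room-temperature HDAC-Glo incubation measures cellular class I/II HDAC activity. Compounds were applied for 2 hr at 37 C to HCT-116 wild-type cells seeded the day before.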

Structures are written as SMILES. Several values for one entry are separate records, joined by “and”; a condition that tells them apart may be missing. Identical values can stand only once. Results filed as inconclusive are left out. Activity calls are given as the source filed them. Unless noted, the call rests on the fitted dose curve; in most records, active means well fitted curve in the direction sought with a large enough effect in the repeat runs; inconclusive means weak or mixed curves; inactive means no such curve, though single readings can be large; an effect the other way counts as inactive or inconclusive.

Progesterone receptor (Homo sapiens), sequence (P06401 whole entry, looked up): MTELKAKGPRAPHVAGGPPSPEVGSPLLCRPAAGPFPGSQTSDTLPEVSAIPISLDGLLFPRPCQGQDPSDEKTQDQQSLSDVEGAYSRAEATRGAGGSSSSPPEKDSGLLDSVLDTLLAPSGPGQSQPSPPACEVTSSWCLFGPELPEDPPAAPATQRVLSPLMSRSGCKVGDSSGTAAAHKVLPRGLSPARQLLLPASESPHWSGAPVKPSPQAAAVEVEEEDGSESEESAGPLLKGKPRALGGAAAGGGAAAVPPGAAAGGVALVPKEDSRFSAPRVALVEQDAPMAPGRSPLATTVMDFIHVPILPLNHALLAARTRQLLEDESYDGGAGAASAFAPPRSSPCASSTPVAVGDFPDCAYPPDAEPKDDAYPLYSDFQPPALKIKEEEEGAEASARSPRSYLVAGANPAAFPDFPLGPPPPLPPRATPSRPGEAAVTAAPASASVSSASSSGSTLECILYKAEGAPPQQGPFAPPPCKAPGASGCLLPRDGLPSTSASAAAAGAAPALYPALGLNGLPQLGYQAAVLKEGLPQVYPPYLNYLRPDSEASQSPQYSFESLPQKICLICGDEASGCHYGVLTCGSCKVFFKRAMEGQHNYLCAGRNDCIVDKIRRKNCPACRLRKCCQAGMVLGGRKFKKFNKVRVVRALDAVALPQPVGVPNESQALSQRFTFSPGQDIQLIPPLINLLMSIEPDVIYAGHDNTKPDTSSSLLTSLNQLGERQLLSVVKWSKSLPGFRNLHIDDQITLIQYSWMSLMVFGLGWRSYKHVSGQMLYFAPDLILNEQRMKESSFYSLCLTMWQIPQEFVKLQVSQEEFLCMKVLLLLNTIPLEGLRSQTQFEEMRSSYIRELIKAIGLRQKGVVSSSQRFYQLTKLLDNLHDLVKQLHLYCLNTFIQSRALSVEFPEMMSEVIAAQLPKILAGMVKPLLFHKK

On to `CCc1ccc(C(c2ccc(CC)cc2)C(Cl)Cl)cc1`, for which, in experiment [1], the Potency is 49.3 µM (active). Besides, the Potency result in experiment [2], in experiment [3], in experiment [4], in experiment [5], in [6] and in experiment [7] was “inactive” each time. In addition, the Potency result in experiment [8], in experiment [9], in experiment [10], in experiment [11], in [12] and in experiment [13] was “inactive” in each case. Moreover, the Potency result in experiment [14] and in experiment [15] was “inactive” in each case.
As for `CN1C(=O)c2ccc([N+](=O)[O-])cc2C1=O`, the Potency result in experiment [1], in experiment [2], in experiment [3], in [5], in experiment [6] and in [7] was “inactive” throughout. Moreover, the Potency result in experiment [8], in [9], in experiment [10], in experiment [11], in [12] and in [13] was “inactive” each time. The Potency result in [14] and in experiment [17] was “inactive” in each case. For the same molecule, the outcome in experiment [16] was inactive.
Regarding `CC(C)(O)CCC(C)(C)O`, the Potency result in experiment [1], in experiment [2], in [3], in experiment [4], in [5] and in experiment [6] was “inactive” in each case. For the same molecule, the Potency result in experiment [7], in experiment [18], in experiment [8], in experiment [9], in experiment [10] and in experiment [11] was “inactive” in each case. Further, the Potency entry in experiment [12], in [13], in experiment [14] and in experiment [15] was “inactive” in each case. The molecule was classed as inactive in experiment [16].
Consider `Cc1cc(OCCOCC[N+](C)(C)Cc2ccccc2)ccc1C(C)(C)CC(C)(C)C`, for which the Potency was 13.6 µM (active) and 13.3 µM (active) in experiment [1]; 60.8 µM (active) and 29.8 µM (active) in experiment [2]; 10.8 µM (active) and 6.68 µM (active) in [7]; 27.1 µM (active) and 13.3 µM (active) in experiment [9]; 21.6 µM (active) and 13.3 µM (active) in experiment [11]. The Potency result in experiment [19], in experiment [20], in experiment [3], in experiment [6], in experiment [10] and in experiment [12] was “inactive” throughout. Besides, the Potency result in experiment [13], in [14] and in experiment [15] was “inactive” throughout. The molecule was called inactive in experiment [16].
Consider `COc1ccc(Cc2cnc(N)nc2N)cc1OC`, for which the Potency entry in experiment [1], in [2], in experiment [19], in experiment [20], in [3] and in experiment [4] was “inactive” in each case. The Potency entry in experiment [5], in [6], in [7], in [18], in [8] and in experiment [9] was “inactive” each time. The Potency result in experiment [10], in experiment [11], in [12], in [13], in [14] and in [17] was “inactive” throughout. For the same molecule, in experiment [15], the Potency entry was “inactive”. Also, the molecule was called inactive in [16].
